Test results taken from PMC5540273 (PLoS ONE, 2017).

Columns and labels:
Details in all cases: concentration: 1 μM, replicates: in singlicate; n = 1
MST2 = test system: T1, MST2
T1 construct: gene STK3

MST3 = test system: T2, MST3
T2 construct: gene STK24

MST4 = test system: MST4
MTOR = test system: MTOR
MUSK = test system: MUSK
MYLK2 = test system: MYLK2
MYLK4 = test system: MYLK4
MYLK = test system: MYLK
MYO3A = test system: MYO3A
MYO3B = test system: MYO3B
NDR1 = test system: T3, NDR1
T3 construct: gene STK38

NDR2 = test system: NDR2
NEK10 = test system: NEK10
NEK11 = test system: NEK11
NEK1 = test system: NEK1
NEK2 = test system: NEK2
NEK3 = test system: NEK3
NEK4 = test system: NEK4
NEK5 = test system: NEK5
NEK6 = test system: NEK6
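Further: KINOMEscan kinase panel screen.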

Compound	%Inh (MST2) [%]	%Inh (MST3) [%]	%Inh (MST4) [%]	%Inh (MTOR) [%]	%Inh (MUSK) [%]	%Inh (MYLK2) [%]	%Inh (MYLK4) [%]	%Inh (MYLK) [%]	%Inh (MYO3A) [%]	%Inh (MYO3B) [%]	%Inh (NDR1) [%]	%Inh (NDR2) [%]	%Inh (NEK10) [%]	%Inh (NEK11) [%]	%Inh (NEK1) [%]	%Inh (NEK2) [%]	%Inh (NEK3) [%]	%Inh (NEK4) [%]	%Inh (NEK5) [%]	%Inh (NEK6) [%]
Cc1cc(N2Cc3ccccc3C2)nc(Nc2ccc(S(=O)(=O)N3CCOCC3)cc2)n1.Cl [GSK1669917]	0	0	0	9	0	0	0	12	0	0	20	0	0	0	0	0	0	9	23	0
CCn1c(-c2cccnc2O)nc2cnccc21 [SB-736715]	23	0	0	0	0	15	0	0	0	3	0	0	0	0	0	0	21	0	0	0
Cc1cccc(-c2nc(Nc3ccc4[nH]ncc4c3)c3ccccc3n2)n1 [GW857175]	0	10	27	0	0	7	32	32	0	0	26	5	54	7	0	4	18	27	8	3
COC(=O)c1c(-c2ccccc2)c2cc(C(=O)O)ccc2c(=O)n1Cc1ccccc1	12	0	9	25	0	8	0	0	0	0	2	0	9	0	22	0	31	0	0	0
CS(=O)(=O)c1ccc(-c2nc3n(c2-c2ccncc2)CCC3)cc1 [SKF-105942]	0	0	0	0	12	0	4	17	25	77	19	0	17	0	0	15	58	22	1	0
